Each structure is given as a SMILES string. Hit rate of the full screen: of about 5,500 compounds, about 2,000 (36%) were called active. Not shown: some 18% with an inconclusive outcome. The list shows a part of the results. A number with no mark means an inactive call. Cut-off read from the data, not from the text of the source: active = normalized growth mostly below about 0.91 (no sharp cut-off); inconclusive = no clear call, values can overlap the other calls; inactive = mostly above about 0.92.

This assay is described as follows: chemical genetic growth profiling, strain panel (AID 1159580).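 Note: tested at 20 µM; growth read once vehicle control cultures reached saturation at 30 °C; 1 = growth at the plate median or of vehicle wells; lower values mean less growth of the strain.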 To be noted: S. cerevisiae deletion strains, growth OD.

`Nc1ccc(CCN2CCN(c3cccc(C(F)(F)F)c3)CC2)cc1`: the normalized growth by setting is: (locus YAL040C, strain CLN3, active compounds read low) 1.05; (locus YCL061C, strain MRC1 (second series), active compounds read low) 0.973; (locus YDR363W, strain ESC2, active compounds read low) 0.894; (locus YER002W, strain NOP16, active compounds read low) 1.03; (locus YGR229C, strain SMI1, active compounds read low) 0.501 (active); (locus YMR307W, strain GAS1, active compounds read low) 1.02. Further, the normalized growth was 1.02 (locus YNL175C, strain NOP13, active compounds read low); 1 (locus YNL197C, strain WHI3, active compounds read low); 1.01 (locus YNL224C, strain SQS1, active compounds read low); 1.02 (locus YOR083W, strain WHI5 (second series), active compounds read low).

The values above are taken from PubChem BioAssay AID1159580 (chemical genetic matrix, 2015).
